Each structure is given as a SMILES string. The whole screen tested about 52,000 compounds, of which about 4,300 (8.3%) were called active. The list comes from a sample in which actives are over-represented; it also holds similar structures and randomly drawn compounds. Unmarked numbers belong to inactive results. No stated cut-off is given here; in the data, active means survival mostly below about 52% (no sharp cut-off); inactive means mostly above about 56%.

The test system of this experiment is DeltatarO mutant. The experiment in a line: growth inhibition of S. aureus wild type versus tarO mutant, primary screen, teichoic acid synthesis inhibitors, RN4220, OD600 (AID 463173). The settings on record: OD600, 18 h, hits give low values, screened at 18.75 µg/mL (by protocol).
With `CCOC(=O)c1c(S(=O)(=O)NCC(=O)Nc2ccc(C)c(Cl)c2)c(C)n(C)c1C`, the survival is 61%.

In the case of `Cc1ccc(Cl)cc1N1CCN(CCCNC(=O)c2nnc(Cc3cccc(Cl)c3)o2)CC1`, the survival is 25% (active).

Consider `Cc1cccc(NC(=O)C(NS(=O)(=O)c2cccc3nsnc23)c2ccccc2)c1C` (configuration not stated), for which the survival was 95%.

With `Cc1ccc(CSc2ncccc2C(=O)O)cc1`, the survival is 87%.

With `CCOc1ccc2[nH]c(=O)c(CN(Cc3ccccc3)C(=O)N3CCOCC3)cc2c1`, the survival is 105%.

`CSc1nnc(-c2ccncc2)n1C`: the survival is 97%.

Take `COc1ccc(Cc2nnc(SCC(=O)N3CCCC3)o2)cc1`: the survival was 83%.

On to `Cc1nc2ccn(Cc3ccco3)c(=O)c2cc1C(=O)NCc1ccccc1`, for which the survival is 79%.

For `CCOC(=O)c1c(S(=O)(=O)NCC(=O)N2CCN(c3cccc(Cl)c3)CC2)c(C)n(C)c1C`, the survival was 86%.

On to `COc1ccc(N2CC(NC(=O)/C=C\c3ccc(OC)c(OC)c3)CC2=O)cc1` (configuration not stated), for which the survival is 55%.

As to `O=C(Cn1c(=O)sc2ccccc21)Nc1ccc(O)cc1`, the survival was 70%.

Take `Cc1c(C(=O)N(Cc2ccco2)Cc2ccccc2Cl)oc2ccc(F)cc12`: the survival was 42% (active).

With `CCCCCn1c(-c2cccc(C)c2)nc2ccccc21`, the survival was -2% (active).

Consider `N#CC(C#N)=C(N)/C(C#N)=C/c1cccs1`, for which the survival was 81%.

With `NC(=O)c1ccccc1NC(=O)CN1c2ccccc2S(=O)(=O)c2ccccc21`, the survival is 92%.

Regarding `COc1ccccc1C(=O)Oc1c(Sc2ccccc2)c(C)nn1-c1ccccc1`, the survival is 62%.

Take `Cc1cccc(Cn2nnc3c(=O)[nH]c(C4CCN(C(=O)c5ccccc5F)CC4)nc32)c1`: the survival was 46%.

As to `COc1ccc(-c2nc3sc(CCNC(=O)c4cc(OC)c(OC)c(OC)c4)c(C)n3n2)cc1`, the survival was 83%.

In the case of `CCOc1ccc(-n2cc(-c3ccccc3)c3c(N4CCC(C)CC4)ncnc32)cc1`, the survival was 90%.

With `O=C(O)CCN1C(=O)CSC1=O`, the survival was 72%.

Regarding `C/C=C1\NC(=S)N(Cc2ccccc2)C1=O`, the survival was 84%.

As for `COc1ccccc1NC(=O)c1sc2nc(-c3cc4ccccc4oc3=O)[nH]c(=O)c2c1C`, the survival was 106%.

On to `COC(=O)c1cc2oc3ccccc3c2n1Cc1nc(-c2ccc(Cl)cc2)oc1C`, for which the survival is 91%.

Consider `Cc1cccc(CN2C(=O)c3ccccc3Sc3ccc(C(=O)NCCCN4CCOCC4)cc32)c1`, for which the survival is 37% (active).

Regarding `CC(Sc1oc(-c2cccs2)nc1S(=O)(=O)c1ccccc1)c1ccccc1` (configuration not stated), the survival was 44% (active).

As to `Cn1c(=O)c2c(nc(CN3CCN(c4ccccc4F)CC3)n2Cc2ccccc2F)n(C)c1=O`, the survival is 92%.

Turning to `CCN(C(=O)CSc1nc2ncccc2[nH]1)c1ccc(C(C)C)cc1`, the survival was 43% (active).

As to `COc1ccc(-c2noc(-c3ccc(NCC4CCCO4)c([N+](=O)[O-])c3)n2)cc1OC` (configuration not stated), the survival is 54%.

On to `Cc1ccc2c(c1)c(=O)c1ccccc1n2CCCC(=O)Nc1ccc(Cl)c(Cl)c1`, for which the survival is 45% (active).

`CC1Cc2ccccc2N1S(=O)(=O)c1nnc(NC(=O)c2cccc(F)c2)s1` (configuration not stated): the survival was 6% (active).

With `CCOC(=O)c1ccc(N2C(=O)c3n[nH]c(-c4ccco4)c3C2c2cccc(OC)c2)cc1` (configuration not stated), the survival was 91%.

Turning to `CCCCC(Sc1nc2cc3c(cc2c(=O)n1CCCC(=O)NCc1ccc2c(c1)OCO2)OCO3)C(=O)OCC` (configuration not stated), the survival was 82%.

Take `Cc1c2cnn(CC(=O)NCc3ccc(Cl)cc3)c(=O)c2c(C)n1Cc1ccc(F)cc1`: the survival is 62%.

As for `OCCNc1nc2ccccc2n1CCOc1ccccc1`, the survival was 68%.

`COc1ccc(CNC(=O)c2ccc3c(c2)N(Cc2c(F)cccc2Cl)C(=O)CS3)cc1`: the survival is 124%.

As to `Cc1ccc2onc(CNC(=O)Nc3ccccc3C#N)c2c1`, the survival was 76%.

Turning to `CCOc1ccc(NC(=O)CSc2ncc3c(n2)-c2cc(Cl)ccc2N(C)S3(=O)=O)cc1`, the survival was 0% (active).

Regarding `CCn1ccc2cc(S(=O)(=O)N3CCCN(C(=O)Nc4ccc(C)c(F)c4)CC3)ccc21`, the survival was 73%.

For the compound `Cc1ccc(C)c(N2CCN(C(=O)c3ccc4[nH]c(C)c(C)c4c3)CC2)c1`, the survival was 80%.

Regarding `Cc1cccn2c(=O)c(C(=O)NCCc3ccc(Cl)cc3)cnc12`, the survival is 83%.

Take `COc1ccc(-c2nc3sc(CCNC(=O)c4cc(Cl)ccc4OC)c(C)n3n2)cc1`: the survival is 73%.

For the compound `O=c1oc2ccc3ccccc3c2cc1-c1nnc(Nc2ccccc2)s1`, the survival was 84%.

In the case of `COc1ccccc1Nc1nc(C)nc(N)c1S(=O)(=O)c1ccccc1`, the survival is 84%.

As for `O=[N+]([O-])c1cc(-c2nc(-c3ccccc3)no2)ccc1N1CCN(c2ccccc2)CC1`, the survival was 77%.

Take `Cc1ccccc1C(=O)Nc1ccc(C(=O)OCc2cc(=O)n3c4c(sc3n2)CCCC4)cc1`: the survival is 118%.

In the case of `CC1(C(=O)NC2CCCCC2)Cc2ccccc2C(=O)N1Cc1ccccc1Cl` (configuration not stated), the survival was 43% (active).

Take `Cc1cc2[nH]c(=O)c(=O)[nH]c2cc1S(=O)(=O)N1CCN(c2cccc(C(F)(F)F)c2)CC1`: the survival was 78%.

`Cc1ccc(C)c(N2CCN(C(=O)c3cn(CC(C)C)c(=O)c4c3c3ccccc3n4C)CC2)c1`: the survival is 28%.

`Cc1oc2ncnc(N3CCOCC3)c2c1C(=O)N1CCN(c2cccc(C(F)(F)F)c2)CC1`: the survival was -5% (active).

On to `CCOC(=O)CSc1nc2cc3c(cc2c(=O)n1CCCCCC(=O)NCc1ccc(OC)cc1)OCO3`, for which the survival is 72%.

Regarding `CCOC(=O)c1ccc2c(c1)N(CC#N)C(=O)C(C)(C)O2`, the survival is 94%.

On to `CCOc1ccccc1NC(=O)C(=O)NCC(c1cccnc1)N1CCN(c2ccccc2)CC1` (configuration not stated), for which the survival is 54%.

Take `COc1ccc(-n2cc(C(=O)NCc3cccc(OC)c3)c3ccccc3c2=O)cc1`: the survival was 110%.

In the case of `CCC(C)NC(=O)c1ccccc1NC(=O)CN1C(=O)c2cccc3cccc1c23` (configuration not stated), the survival is 50%.

`CCOCCc1nnc(NC(=O)C(=O)c2cc(C)n(-c3cccc(C)c3)c2C)s1`: the survival is 65%.

For `CCc1ccc(-c2nc3cc(NC(=O)c4ccc(C)c(C)c4)ccc3o2)cc1`, the survival is 151%.

With `COc1ccccc1NC(=O)N1CCNCC1`, the survival was 73%.

On to `COc1cccc(C2CC(=O)Nc3cc(OC)c(OC)c(OC)c32)c1OC(C)C` (configuration not stated), for which the survival is 93%.

Consider `CC(C)Cc1nn2c(=O)cc(COC(=O)c3ccccc3NC(=O)C3CCCCC3)nc2s1`, for which the survival is 81%.

Take `COc1ccc(N(C(=O)c2ccc(C)cc2)S(=O)(=O)c2ccc(Cl)cc2)cc1`: the survival is 76%.

In the case of `CCOC(=O)c1nc(Nc2ccccc2OC)c2ccccc2n1`, the survival is 44% (active).

For `Cc1ccc(O)c(NC(=O)c2cc(-c3ccc4c(c3)OCO4)on2)c1`, the survival was 71%.

Regarding `CC(=O)N1CCC(N(Cc2ccc(C)o2)C(=O)Nc2cccc(C(F)(F)F)c2)CC1`, the survival was 91%.

Take `COc1ccccc1CN1C(=O)CN(C2CCCCCC2)C(=O)C1c1ccc(C)cc1` (configuration not stated): the survival was 88%.

With `CCOC(=O)c1cnc2c(Cl)cc(Cl)cc2c1Nc1cc(C(=O)O)ccc1C`, the survival is 60%.

Turning to `COc1ccc(NC(=O)c2ccco2)cc1NC(=O)c1c(OC)cccc1OC`, the survival was 51%.

Turning to `N#Cc1nc(-c2ccc(COc3ccc(Cl)cc3)o2)oc1N1CCCCC1`, the survival is 49%.

Turning to `CCSc1nc2n(n1)C(c1ccc(Cl)cc1Cl)C(C(=O)Nc1ccccc1C)=C(C)N2` (configuration not stated), the survival was 67%.

Turning to `CN1CC2(C)CN(C(=O)c3ccccc3Cl)CC(C)(C1)C2`, the survival is 88%.

Regarding `O=C(NCCc1csc(-c2cccc(F)c2)n1)c1ccc(Br)o1`, the survival was 83%.

As to `O=C(CSc1cn(CC(=O)N2CCCCC2)c2ccccc12)Nc1ccccc1F`, the survival was 70% (active).

For the compound `COC(=O)CC(=O)CSc1nc(C)cc(C)c1C#N`, the survival is 80%.

As to `CCN1CCN(Cc2c(O)ccc3oc(C)c(C(=O)Nc4ccc(OC)cc4)c23)CC1`, the survival is 78%.

For `Cc1ccc(CN2CCc3nc(N4CCN(c5ncccn5)CC4)ncc3C2)cc1`, the survival was 117%.

For the compound `Cc1ccc(NC(=O)CSc2ccc(-c3cccs3)nn2)cc1Cl`, the survival was 111%.

For `Cc1ccc(NC(=O)CSc2nc3n[nH]c(C)c3c(=N)n2-c2ccccc2C)cc1C`, the survival was 77%.

Turning to `CCOc1ccc(-c2noc(CSc3nnc(-c4ccccc4)n3-c3ccccc3)n2)cc1`, the survival was 66%.

Regarding `C=Cc1ccc(Cn2c(C(=O)O)c(CNCc3ccccc3)c3ccc(C)cc32)cc1`, the survival was 120%.

As for `CCCNC(=O)c1cnc2sc(N3CCCCCC3)nn2c1=O`, the survival was 78%.

`Cc1c(C(=O)N(C)C)sc2c1c(=O)n(-c1ccc(Cl)c(Cl)c1)c(=O)n2CC(=O)Nc1ccc(Br)cc1F`: the survival is 144%.

Take `CCCCOc1ccc(C(=O)N(Cc2ccco2)Cc2ccco2)cc1`: the survival was 94%.

Consider `c1ccc(N2CCN(c3ccccc3)C2c2cccs2)cc1`, for which the survival was 67%.

In the case of `COc1ccc(Cl)cc1NC(=O)NCCn1c(=O)oc2ccc(C)cc21`, the survival is 46% (active).

On to `CCc1ccccc1N(C)C(=O)c1cc2c(s1)-c1c(C)cccc1OC2`, for which the survival was 60%.

For the compound `CCc1ccccc1N(CC)C(=O)c1cc2c(s1)-c1ccccc1SC2`, the survival was -1% (active).

Consider `CCOc1cc(C(=O)Nc2ccc3oc(-c4ccc(CC)cc4)nc3c2)cc(OCC)c1OCC`, for which the survival was 41% (active).

`CN1CCN(C(c2ccccc2)c2sc3nc(-c4ccco4)nn3c2O)CC1` (configuration not stated): the survival was 75%.

`COCCNC(=O)c1cnc2sc(N3CCC(C)CC3)nn2c1=O`: the survival is 86%.

Turning to `CC(C)Cc1nn2cc(-c3cccc(Br)c3)nc2s1`, the survival is 112%.

`COc1cc(OC)c(-c2cc(C(=O)NCc3ccc(F)cc3)c3c(-c4ccccc4)[nH]nc3n2)cc1OC`: the survival is 98%.

On to `COc1ccc(OC)c(CCNC(=O)C2CCN(c3ncnc4c3nc3n4CCCCC3)CC2)c1`, for which the survival was 80%.

Turning to `COc1ccc(-c2cc(C(=O)Oc3cccc(C)c3)c3ccccc3n2)cc1`, the survival was -2% (active).

For the compound `Cn1nc(-c2ccccc2F)c2cc(C(=O)N3CCN(c4ccccc4F)CC3)sc21`, the survival is 40%.

On to `CCCOc1ccc(C(=O)NCC2OCCc3ccccc32)cc1` (configuration not stated), for which the survival was 49%.

Turning to `CC(=O)Nc1nonc1-c1nnc(SCC(=O)Nc2ccc(C)cc2)n1-c1ccccc1`, the survival was 53%.

Turning to `Cc1cccc(NC(=O)c2c(NC(=O)C(F)(F)F)sc3c2CCCCC3)c1`, the survival is -3% (active).

For the compound `CN(C)c1ccc(CNc2nc(-c3ccco3)nn2C(=O)c2cccc([N+](=O)[O-])c2)cc1`, the survival was 66%.

For the origin of these results see PubChem BioAssay AID463173 (ICCB-Longwood Screening Facility, Harvard Medical School, 2010).
